Records with an inconclusive call do not appear. Calls of active or inactive are those of the source. Calls follow the shape of the dose curve; as a rule, active = well fitted curve in the direction sought with a large enough effect; inconclusive = small, poorly fitted or top-dose-only effect, or another doubt; inactive = no such curve, though single readings can be large or run the other way.

The assay is described as follows: qHTS for Inhibitors of Bloom's syndrome helicase (BLM): Thiazole Orange DNA Binding Counterscreen for SAR. Particulars: fluorescence; Potency: Thiazole orange DNA displacement; series mostly up to 57.1 µM; activity change, negative = displacement: at the top concentration. The method, boiled down:
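Counterscreen for nonspecific DNA binding: thiazole orange (100 nM) pre-bound to 50 nM unlabeled DNA, test compound added, 15 min room-temperature incubation, then ex 480/em 530 nm fluorescence measured; lack of displacement preferred.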
As for `O=C(Nc1ccc2ccccc2c1)Nc1nnc(-c2ccncc2)s1`, the “activity change, negative = displacement” value was -2.58% (inactive).

On to `O=C(Nc1ccc2ccccc2c1)Nc1nnc(-c2ccc(O)cc2)s1`, for which the “activity change, negative = displacement” value was 62.3% (inactive).

As to `O=C(Nc1nnc(-c2ccncc2)s1)NC12CC3CC(CC(C3)C1)C2`, the “activity change, negative = displacement” value is 91.5% (inactive).

`O=C(Nc1ccc(F)c(C(F)(F)F)c1)Nc1nnc(-c2ccncc2)o1`: the “activity change, negative = displacement” value is -22.2% (inactive).

As for `O=C(Nc1ccc(Cl)c(Cl)c1)Nc1nnc(-c2ccc(F)cc2)s1`, the “activity change, negative = displacement” value was -18.2% (inactive).

With `O=C(Nc1ccc(Cl)c(C(F)(F)F)c1)Nc1nnc(-c2ccncc2)s1`, the “activity change, negative = displacement” value was 13.6% (inactive).

With `Cc1cnccc1-c1nnc(NC(=O)Nc2ccc(F)c(C(F)(F)F)c2)s1`, the “activity change, negative = displacement” value was 122% (inactive).

As for `O=C(Nc1ccc2ccccc2c1)Nc1nnc(-c2ccccc2F)s1`, the “activity change, negative = displacement” value is 2.78% (inactive).

Consider `O=C(Nc1ccc2sccc2c1)Nc1nnc(-c2ccncc2)s1`, for which the “activity change, negative = displacement” value is 5.03% (inactive).

As for `O=C(Nc1ccc(F)c(C(F)(F)F)c1)Nc1nc(-c2ccncc2)cs1`, the “activity change, negative = displacement” value was 96.9% (inactive).

Regarding `O=C(Nc1ccc2ccccc2c1)Nc1nnc(C2CCCCC2)s1`, the “activity change, negative = displacement” value is 199% (inactive).

Take `CCOC(=O)c1cccc(NC(=O)Nc2nnc(-c3ccncc3)s2)c1`: the “activity change, negative = displacement” value is 91.3% (inactive).

Consider `CCOc1ccc(NC(=O)Nc2ccc(-c3nc4ccccc4[nH]3)cc2)cc1`, for which the “activity change, negative = displacement” value was 71.7% (inactive).

`O=C(Nc1ccc(Cl)c(Cl)c1)Nc1ccc(-c2ccncc2)s1`: the “activity change, negative = displacement” value is -4.46% (inactive).

As for `O=C(Cc1nnc(-c2ccncc2)s1)Nc1ccc(F)c(C(F)(F)F)c1`, the “activity change, negative = displacement” value is 52.1% (inactive).

Take `Cc1cc(NC(=O)Nc2nnc(-c3cccnc3)s2)ccc1Br`: the “activity change, negative = displacement” value is 51.4% (inactive).

As to `O=C(Nc1cc(C(F)(F)F)cc(C(F)(F)F)c1)Nc1nnc(-c2ccncc2)s1`, the “activity change, negative = displacement” value was 3.51% (inactive).

Regarding `O=C(Nc1ccc(-c2nc3ccccc3[nH]2)cc1)Nc1ccc2c(c1)OCCO2`, the “activity change, negative = displacement” value is 2.09% (inactive).

Take `O=C(Nc1ccc(Cl)c([N+](=O)[O-])c1)Nc1cccc(-c2ccncc2)n1`: the “activity change, negative = displacement” value is -18.5% (inactive).

As to `O=C(Nc1ccc2ccccc2c1)Nc1nnc(-c2ccc(Cl)cc2)s1`, the “activity change, negative = displacement” value was -23.2% (inactive).

For `O=C(Nc1ccc2c(c1)OCCO2)Nc1nnc(-c2ccncc2)s1`, the “activity change, negative = displacement” value was 88% (inactive).

With `O=C(Nc1ccc(N2CCOCC2)c(C(F)(F)F)c1)Nc1nnc(-c2ccncc2)s1`, the Potency was 4.08 µM (active).

In the case of `CC(=O)c1cccc(NC(=O)Nc2nnc(-c3ccncc3)s2)c1`, the “activity change, negative = displacement” value is 218% (inactive).

With `N#CN/C(=N\c1nnc(-c2ccncc2)s1)Nc1ccc(F)c(C(F)(F)F)c1`, the “activity change, negative = displacement” value is -23.3% (inactive).

For `Cc1cc(NC(=O)Nc2nnc(C3CCCCC3)s2)ccc1Cl`, the “activity change, negative = displacement” value is 100% (inactive).

On to `O=C(Nc1nnc(-c2ccncc2)s1)Nc1ccc(Cl)c2ccccc12`, for which the “activity change, negative = displacement” value was -7.44% (inactive).

In the case of `O=C(Nc1ccc(Cl)c(Cl)c1)Nc1nnc(-c2cccnc2)s1`, the “activity change, negative = displacement” value is -0.0445% (inactive).

As to `O=C(Nc1ccc2ccccc2c1)Nc1cccc(-c2ccncc2)n1`, the “activity change, negative = displacement” value is 1.01% (inactive).

Consider `Cc1cc(C)c(-c2nnc(NC(=O)Nc3ccc4ccccc4c3)s2)c(C)c1`, for which the “activity change, negative = displacement” value is 10.1% (inactive).

With `O=c1c(Nc2ccc(Br)c(Br)c2)c(Nc2nnc(-c3ccncc3)s2)c1=O`, the Potency is 10.2 µM (active).

For the compound `O=C(Nc1ccc(Br)c(Br)c1)Nc1cccc(-c2ccncc2)n1`, the “activity change, negative = displacement” value was 15.3% (inactive).

Regarding `O=C(Nc1ccc(F)c(C(F)(F)F)c1)Nc1nnc(-c2cccnc2)s1`, the “activity change, negative = displacement” value is -2.96% (inactive).

As to `O=C(Nc1ccc(Br)c(Br)c1)Nc1nnc(-c2cccnc2)s1`, the “activity change, negative = displacement” value was 89.9% (inactive).

Turning to `Cc1cc(NC(=O)Nc2cccc(-c3ccncc3)n2)ccc1Br`, the “activity change, negative = displacement” value was 24.6% (inactive).

As to `O=C(Nc1ccc(Cl)c(Cl)c1)Nc1ncc(-c2ccncc2)s1`, the “activity change, negative = displacement” value was 126% (inactive).

For the compound `O=C(Nc1nnc(-c2ccncc2)s1)Oc1ccc2ccccc2c1`, the “activity change, negative = displacement” value is 156% (inactive).

For `O=C(Nc1nnc(-c2ccncc2)s1)Nc1cccc2ccccc12`, the “activity change, negative = displacement” value was 1.97% (inactive).

As for `O=C(Nc1cccc(C(F)(F)F)c1)Nc1nnc(-c2ccncc2)s1`, the “activity change, negative = displacement” value was 48.7% (inactive).

Source of the values: PubChem BioAssay AID720550 (National Center for Advancing Translational Sciences (NCATS), 2013).
